Four molecules from PubChem BioAssay (EPA / NIEHS) can be followed below.

The source made the active and inactive calls. How the source made its calls: active means hit-call score of the fitted dose curve at least 0.9, where 1 is the maximum; inactive means score below 0.9.

A short description of assay [1]: ATG_GLI_CIS: Attagene CIS-FACTORIAL HepG2 Assay for human Zinc Finger Protein GLI1 (AID 2282945). Particulars: HepG2, Attagene cis-factorial reporter mRNA, GLI element; actives raise or lower the signal. The procedure, abridged:
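Bidirectional curve fits relative to DMSO, using reporter mRNA levels from RT-PCR plus capillary electrophoresis. Cells were HepG2 transiently carrying cis-regulated reporter constructs, harvested 24 h after dosing.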

Assay [2] has as its target Bile acid receptor (Homo sapiens) (UniProt Q96RI1). As to the kind of experiment: ATG_IR1_CIS: Attagene CIS-FACTORIAL HepG2 Assay for human Nuclear Receptor Subfamily 1 Group H Member 4 (NR1H4), IR1 submotif (AID 2282946). Particulars: IR1 reporter transcription, actives raise or lower the signal. Summed up:
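Cells (human HepG2) carry transiently transfected cis-promoter reporter transcription units. Compounds are incubated 24 h, total RNA is reverse-transcribed and amplified, and labelled fragments are resolved by capillary electrophoresis. Curves use DMSO as baseline.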

A short description of assay [3]: ATG_ISRE_CIS: Attagene CIS-FACTORIAL HepG2 Assay for human Interferon Regulatory Factor 1 (IRF1) binding to an Interferon-Stimulated Response Element (ISRE) (AID 2282948). Particulars: HepG2 ISRE cis-reporter (Attagene), mRNA transcription readout; actives raise or lower the signal. Summed up:
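Transfected HepG2 (multiple reporter transcription units, cis elements) dosed 24 h. RNA → oligo(dT) RT → PCR → 6-FAM primer extension → HpaI → CE. DMSO = negative control/baseline.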

Assay [4] in a line: ATG_M_32_CIS: Attagene CIS-FACTORIAL HepG2 Assay for M32 Transcription Factor (Internal Marker) (AID 2282949).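 Further: background control marker of the multiplexed CIS panel rather than a real target.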 Particulars: HepG2 Attagene cis-factorial M32 reporter, mRNA; actives raise or lower the signal. Summed up: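 Internal background marker read-out: RT-PCR/capillary electrophoresis fluorescence of reporter transcripts from transiently transfected HepG2 cells after 24 h chemical exposure. Activity fitted bidirectionally relative to DMSO negative control.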

Assay [5] is described as follows: ATG_M_06_CIS: Attagene CIS-FACTORIAL HepG2 Assay for M06 Transcription Factor (Internal Marker) (AID 2282950). Particulars: HepG2 Attagene CIS-FACTORIAL M06 internal marker reporter; actives raise or lower the signal. Summed up: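 Measured 24 h post-dosing in transiently transfected HepG2 cells, this internal-marker endpoint reports reporter mRNA via RT-PCR with fluorescent primer extension and capillary electrophoresis. DMSO served as negative control and baseline for bidirectional fitting.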

Assay [6] addresses Hypoxia-inducible factor 1-alpha (Homo sapiens) (UniProt Q16665). Nature of the assay: ATG_HIF1a_CIS: Attagene CIS-FACTORIAL HepG2 Assay for human Hypoxia Inducible Factor 1 (HIF1A) (AID 2282951). Particulars: HepG2 Attagene cis-factorial HIF1a reporter transcription; actives raise or lower the signal. The procedure, abridged: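 Transient MRTU transfection of human HepG2 liver cells, 24 h compound treatment, then total RNA isolation, oligo(dT) reverse transcription, PCR amplification, fluorescent labelling and capillary electrophoresis of reporter fragments. Gain or loss relative to DMSO.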

Assay [7] addresses Hepatocyte nuclear factor 6 (Homo sapiens) (UniProt Q9UBC0). As to the kind of experiment: ATG_HNF6_CIS: Attagene CIS-FACTORIAL HepG2 Assay for human Hepatocyte Nuclear Factor 6 (HNF6) (AID 2282952). Particulars: HepG2 Attagene cis-factorial HNF6 reporter transcription; actives raise or lower the signal. Summed up: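 Transiently transfected HepG2 cells expressing cis-regulated reporter transcription units were exposed to chemical for 24 h in a 24-well format. Reporter transcript abundance was determined by fluorescence capillary electrophoresis.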

Assay [8] deals with Heat shock factor protein 1 (Homo sapiens) (UniProt Q00613). Nature of the assay: ATG_HSE_CIS: Attagene CIS-FACTORIAL HepG2 Assay for human Heat Shock Transcription Factor 1 (HSE) (AID 2282953). Particulars: HepG2 HSE cis-reporter, Attagene RNA transcription; actives raise or lower the signal. Summed up: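 Reporter mRNA induction in HepG2 is measured 24 h after dosing, using transiently transfected multiplexed cis-regulated reporter units. Signal comes from capillary electrophoresis of labelled RT-PCR products, with DMSO as negative control.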
Sequence of Heat shock factor protein 1 (Homo sapiens) (Q00613 whole entry, looked up): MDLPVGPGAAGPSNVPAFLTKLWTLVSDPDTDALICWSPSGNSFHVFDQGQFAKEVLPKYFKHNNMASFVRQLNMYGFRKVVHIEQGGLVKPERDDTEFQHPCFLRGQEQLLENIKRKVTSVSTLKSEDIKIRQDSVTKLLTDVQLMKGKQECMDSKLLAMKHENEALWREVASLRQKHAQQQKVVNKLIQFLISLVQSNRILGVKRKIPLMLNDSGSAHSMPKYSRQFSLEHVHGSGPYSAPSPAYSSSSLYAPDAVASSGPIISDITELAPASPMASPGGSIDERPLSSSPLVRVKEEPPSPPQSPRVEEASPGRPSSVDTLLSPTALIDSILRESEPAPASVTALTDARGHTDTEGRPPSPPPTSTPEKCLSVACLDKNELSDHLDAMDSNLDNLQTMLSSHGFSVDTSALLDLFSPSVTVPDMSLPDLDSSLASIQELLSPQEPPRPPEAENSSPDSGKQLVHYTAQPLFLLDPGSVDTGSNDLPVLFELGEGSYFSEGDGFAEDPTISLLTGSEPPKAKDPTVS

Assay [9] can be described thus: ATG_MRE_CIS: Attagene CIS-FACTORIAL HepG2 Assay for human Metal Responsive Element (MRE) (AID 2282954). Particulars: HepG2 MRE cis-reporter transcription, Attagene multiplex; actives raise or lower the signal. Summed up: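 After a 24 h chemical exposure, transiently transfected HepG2 cells yield RNA whose reporter sequences are amplified, FAM-labelled and sized by capillary electrophoresis. Curves are fitted bidirectionally relative to DMSO.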

A short description of assay [10]: ATG_PBREM_CIS: Attagene CIS-FACTORIAL HepG2 Assay for human Phenobarbital-responsive Enhancer Module (PBREM) (AID 2282955). Particulars: HepG2 PBREM cis-reporter, Attagene multiplexed transcription; actives raise or lower the signal. The procedure, abridged:
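Endogenous transcription factors in human liver HepG2 cells drive a PBREM cis-element reporter, whose transcript level after 24 h treatment is quantified by RT-PCR with capillary electrophoresis; activity fitted in both directions against DMSO.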

The target in assay [11] is Paired box protein Pax-6 (Homo sapiens) (UniProt P26367). As to the kind of experiment: ATG_Pax6_CIS: Attagene CIS-FACTORIAL HepG2 Assay for human Paired Box 6 (PAX6) (AID 2282956). Particulars: HepG2 CIS-FACTORIAL PAX6 reporter transcription, RNA readout; actives raise or lower the signal. Summed up: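 Transient MRTU transfection of HepG2 → compound exposure 24 h → TriZol RNA, oligo(dT) RT → PCR, 6-FAM primer extension, HpaI cut → capillary electrophoresis; activity fitted both directions against DMSO.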
Sequence of Paired box protein Pax-6 (Homo sapiens) (P26367 whole entry, looked up): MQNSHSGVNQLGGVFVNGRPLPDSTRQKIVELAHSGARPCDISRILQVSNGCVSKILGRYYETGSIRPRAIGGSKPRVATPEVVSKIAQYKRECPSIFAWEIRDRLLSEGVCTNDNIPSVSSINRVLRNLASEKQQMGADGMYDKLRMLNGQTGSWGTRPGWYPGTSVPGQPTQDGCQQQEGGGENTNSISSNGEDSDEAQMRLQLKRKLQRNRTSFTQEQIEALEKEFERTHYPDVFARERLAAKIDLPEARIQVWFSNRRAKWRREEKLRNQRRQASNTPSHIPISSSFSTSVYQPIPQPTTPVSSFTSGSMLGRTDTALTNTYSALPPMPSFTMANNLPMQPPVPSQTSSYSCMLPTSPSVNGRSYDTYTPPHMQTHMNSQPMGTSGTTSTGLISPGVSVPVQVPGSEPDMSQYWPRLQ

Assay [12] is described as follows: ATG_PXRE_CIS: Attagene CIS-FACTORIAL HepG2 Assay for human Pregnane X Receptor Element (PXRE) (AID 2282957). Particulars: HepG2 Attagene CIS-FACTORIAL PXRE reporter, mRNA; actives raise or lower the signal. The procedure, abridged:
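Cis-element reporter mRNA in human hepatoma HepG2 cells is measured 24 h post-dosing by RT-PCR, primer-extension labeling and capillary electrophoresis; gain or loss of signal is fitted relative to DMSO.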

A short description of assay [13]: ATG_RORE_CIS: Attagene CIS-FACTORIAL HepG2 Assay for human RAR-related Orphan Receptor Element (RORE) (AID 2282959). Particulars: HepG2 Attagene cis-factorial RORE reporter, mRNA; actives raise or lower the signal. The procedure, abridged:
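Transient MRTU transfection of human HepG2 liver cells (FuGene 6); 24 h compound exposure; TriZol RNA, oligo(dT) RT, PCR, FAM labeling, HpaI cut, CE fragment analysis. DMSO = negative control/baseline.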

Assay [14] can be described thus: ATG_Sox_CIS: Attagene CIS-FACTORIAL HepG2 Assay for human SRY-box transcription factor (SOX) (AID 2282960). Particulars: HepG2 Attagene cis-factorial SOX reporter, mRNA; actives raise or lower the signal. The procedure, abridged:
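Endogenous factor activity in human liver HepG2 cells carrying transfected cis-regulated reporter units. RNA taken 24 h post-dose, reverse-transcribed, PCR-amplified and sized by capillary electrophoresis. Gain or loss of signal fitted relative to DMSO.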

For assay [15], the target named is Transcription factor Sp1 (Homo sapiens) (UniProt P08047). As to the kind of experiment: ATG_Sp1_CIS: Attagene CIS-FACTORIAL HepG2 Assay for human Specificity Protein 1 (Sp1) (AID 2282961). Particulars: HepG2 Sp1 cis-reporter transcription, actives raise or lower the signal. The procedure, abridged:
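Transient MRTU-transfected HepG2, 24 h compound exposure. Total RNA → oligo(dT) RT → PCR of reporter → 6-FAM primer extension → HpaI digest → CE. Endpoint fitted both directions vs DMSO.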

The nature of assay [16]: ATG_SREBP_CIS: Attagene CIS-FACTORIAL HepG2 Assay for human Sterol Regulatory Element Binding (SREBP) (AID 2282962). Particulars: HepG2 Attagene cis-factorial SREBP reporter, mRNA; actives raise or lower the signal. Summed up: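 Transfected HepG2 (cis-regulated reporter library, endogenous TFs) → compound 24 h → total RNA → oligo(dT) RT → reporter-specific PCR → FAM primer extension, HpaI cut → CE fluorescence. Fit bidirectional vs DMSO.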

The target of assay [17] is Signal transducer and activator of transcription 3 (Homo sapiens) (UniProt P40763). Nature of the assay: ATG_STAT3_CIS: Attagene CIS-FACTORIAL HepG2 Assay for human Signal Transducer and Activator of Transcription 3 (STAT3) (AID 2282963). Particulars: HepG2, Attagene cis-factorial STAT3 reporter transcription; actives raise or lower the signal. The procedure, abridged: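 After a 24 h compound incubation, total RNA from MRTU-transfected HepG2 cells was converted to cDNA and reporter sequences PCR-amplified, labelled and profiled by capillary electrophoresis. Gain and loss of signal were referenced to DMSO.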
Sequence of Signal transducer and activator of transcription 3 (Homo sapiens) (P40763 whole entry, looked up): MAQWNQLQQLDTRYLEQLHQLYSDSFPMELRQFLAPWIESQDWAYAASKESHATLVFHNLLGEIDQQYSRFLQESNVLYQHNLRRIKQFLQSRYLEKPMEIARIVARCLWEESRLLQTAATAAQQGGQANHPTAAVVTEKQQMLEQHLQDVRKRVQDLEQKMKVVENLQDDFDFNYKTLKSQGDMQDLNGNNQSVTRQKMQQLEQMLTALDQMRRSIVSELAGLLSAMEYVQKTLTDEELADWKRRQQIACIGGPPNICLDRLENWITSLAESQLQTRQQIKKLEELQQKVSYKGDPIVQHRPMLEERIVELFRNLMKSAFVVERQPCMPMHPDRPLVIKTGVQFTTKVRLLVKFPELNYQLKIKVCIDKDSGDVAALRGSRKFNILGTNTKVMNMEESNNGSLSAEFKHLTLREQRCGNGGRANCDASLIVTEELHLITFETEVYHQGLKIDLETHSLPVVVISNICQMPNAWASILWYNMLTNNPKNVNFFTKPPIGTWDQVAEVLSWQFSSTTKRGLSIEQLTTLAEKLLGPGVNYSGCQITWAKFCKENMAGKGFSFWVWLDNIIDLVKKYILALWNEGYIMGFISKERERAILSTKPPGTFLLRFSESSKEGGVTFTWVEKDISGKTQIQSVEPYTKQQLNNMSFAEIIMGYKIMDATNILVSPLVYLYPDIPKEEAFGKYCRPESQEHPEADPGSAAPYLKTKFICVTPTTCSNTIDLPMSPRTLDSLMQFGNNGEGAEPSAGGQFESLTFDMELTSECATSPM

A short description of assay [18]: ATG_TA_CIS: Attagene CIS-FACTORIAL HepG2 Assay for human TA Basal Promoter (AID 2282964). Particulars: HepG2 Attagene CIS-factorial TA basal promoter reporter; actives raise or lower the signal. The procedure, abridged: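 Cis-factorial format in HepG2: reporters report endogenous factors, not chimeric Gal4 fusions. After 24 h treatment, reporter transcripts were measured by RT-PCR-capillary electrophoresis fluorescence, analysed bidirectionally versus DMSO.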

A short description of assay [19]: ATG_GRE_CIS: Attagene CIS-FACTORIAL HepG2 Assay for human Glucocorticoid Response Elements (GRE) (AID 2282947). Particulars: HepG2 GRE cis-reporter, Attagene multiplex mRNA; actives raise or lower the signal. Summed up: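 Assay uses human hepatoma HepG2 cells transfected with cis-promoter reporter units, exposed 24 h. mRNA from reporters detected by RT-PCR plus capillary electrophoresis; DMSO serves as negative control and baseline.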

Assay [20] can be described thus: ATG_PPRE_CIS: Attagene CIS-FACTORIAL HepG2 Assay for human Peroxisome Proliferator-activated Response Element (PPRE) (AID 2282958). Particulars: HepG2 PPRE cis-element reporter, Attagene transcription factor profiling; actives raise or lower the signal. The procedure, abridged: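 HepG2, transient MRTU transfection (cis promoter elements, endogenous TFs). 24 h dosing. RNA → oligo(dT) RT → PCR → 6-FAM primer extension → HpaI digest → CE. Bidirectional fit vs DMSO.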

Sequence of Hypoxia-inducible factor 1-alpha (Homo sapiens) (Q16665 whole entry, looked up, the tested form may be a part): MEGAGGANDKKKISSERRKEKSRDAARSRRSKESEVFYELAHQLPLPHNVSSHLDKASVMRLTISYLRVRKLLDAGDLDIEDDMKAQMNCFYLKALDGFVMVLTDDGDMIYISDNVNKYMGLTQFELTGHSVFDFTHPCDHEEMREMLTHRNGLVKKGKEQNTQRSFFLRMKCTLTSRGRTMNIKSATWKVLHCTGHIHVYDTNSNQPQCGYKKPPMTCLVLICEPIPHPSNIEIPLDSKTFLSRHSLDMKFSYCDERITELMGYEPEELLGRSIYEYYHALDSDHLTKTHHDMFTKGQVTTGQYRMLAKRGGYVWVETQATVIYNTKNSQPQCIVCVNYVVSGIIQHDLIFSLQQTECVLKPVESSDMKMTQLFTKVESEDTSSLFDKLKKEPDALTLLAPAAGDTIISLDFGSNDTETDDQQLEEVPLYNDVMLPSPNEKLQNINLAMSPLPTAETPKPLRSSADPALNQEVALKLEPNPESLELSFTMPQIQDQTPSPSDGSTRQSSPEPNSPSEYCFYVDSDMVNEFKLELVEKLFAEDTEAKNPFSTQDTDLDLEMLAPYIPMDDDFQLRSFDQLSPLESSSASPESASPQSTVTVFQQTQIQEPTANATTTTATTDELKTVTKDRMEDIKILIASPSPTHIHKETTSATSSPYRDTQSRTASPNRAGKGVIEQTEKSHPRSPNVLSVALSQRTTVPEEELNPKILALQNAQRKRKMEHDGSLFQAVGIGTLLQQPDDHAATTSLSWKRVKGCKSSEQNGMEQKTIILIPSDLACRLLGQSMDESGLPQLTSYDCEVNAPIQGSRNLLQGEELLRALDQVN
Sequence of Hepatocyte nuclear factor 6 (Homo sapiens) (Q9UBC0 whole entry, looked up): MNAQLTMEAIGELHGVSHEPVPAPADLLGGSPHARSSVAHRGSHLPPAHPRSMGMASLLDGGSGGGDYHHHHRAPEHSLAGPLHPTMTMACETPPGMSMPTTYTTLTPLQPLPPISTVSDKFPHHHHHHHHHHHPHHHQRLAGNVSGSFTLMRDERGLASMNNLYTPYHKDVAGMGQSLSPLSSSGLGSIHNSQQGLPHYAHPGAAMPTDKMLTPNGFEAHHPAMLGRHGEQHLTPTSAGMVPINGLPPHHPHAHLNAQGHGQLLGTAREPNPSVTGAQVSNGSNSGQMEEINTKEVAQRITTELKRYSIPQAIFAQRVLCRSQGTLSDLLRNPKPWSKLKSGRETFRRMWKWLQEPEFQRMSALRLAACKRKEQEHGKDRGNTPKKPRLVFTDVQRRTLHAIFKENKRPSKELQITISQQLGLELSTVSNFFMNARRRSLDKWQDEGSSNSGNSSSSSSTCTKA
Sequence of Transcription factor Sp1 (Homo sapiens) (P08047 whole entry, looked up): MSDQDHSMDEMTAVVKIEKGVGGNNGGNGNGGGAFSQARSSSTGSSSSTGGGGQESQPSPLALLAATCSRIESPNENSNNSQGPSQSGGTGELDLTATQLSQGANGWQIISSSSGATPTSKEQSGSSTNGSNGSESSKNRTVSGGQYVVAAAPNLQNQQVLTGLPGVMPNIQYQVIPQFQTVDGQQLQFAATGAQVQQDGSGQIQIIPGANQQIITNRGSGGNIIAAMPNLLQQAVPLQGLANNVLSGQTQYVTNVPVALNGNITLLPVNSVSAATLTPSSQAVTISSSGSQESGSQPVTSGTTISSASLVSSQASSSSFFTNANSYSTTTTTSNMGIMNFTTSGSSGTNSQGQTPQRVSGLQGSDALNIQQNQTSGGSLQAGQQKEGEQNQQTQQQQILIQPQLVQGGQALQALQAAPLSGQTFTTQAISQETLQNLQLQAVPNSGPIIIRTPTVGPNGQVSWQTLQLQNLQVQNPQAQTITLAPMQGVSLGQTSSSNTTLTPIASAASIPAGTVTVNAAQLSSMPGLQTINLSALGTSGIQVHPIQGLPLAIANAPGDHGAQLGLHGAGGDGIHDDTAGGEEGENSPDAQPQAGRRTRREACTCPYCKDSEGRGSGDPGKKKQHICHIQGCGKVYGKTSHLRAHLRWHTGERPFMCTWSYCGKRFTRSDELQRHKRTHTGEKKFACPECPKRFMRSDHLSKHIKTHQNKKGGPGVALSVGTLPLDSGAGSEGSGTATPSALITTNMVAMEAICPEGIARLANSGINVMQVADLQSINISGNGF
Sequence of Bile acid receptor (Homo sapiens) (Q96RI1 whole entry, looked up, the tested form may be a part): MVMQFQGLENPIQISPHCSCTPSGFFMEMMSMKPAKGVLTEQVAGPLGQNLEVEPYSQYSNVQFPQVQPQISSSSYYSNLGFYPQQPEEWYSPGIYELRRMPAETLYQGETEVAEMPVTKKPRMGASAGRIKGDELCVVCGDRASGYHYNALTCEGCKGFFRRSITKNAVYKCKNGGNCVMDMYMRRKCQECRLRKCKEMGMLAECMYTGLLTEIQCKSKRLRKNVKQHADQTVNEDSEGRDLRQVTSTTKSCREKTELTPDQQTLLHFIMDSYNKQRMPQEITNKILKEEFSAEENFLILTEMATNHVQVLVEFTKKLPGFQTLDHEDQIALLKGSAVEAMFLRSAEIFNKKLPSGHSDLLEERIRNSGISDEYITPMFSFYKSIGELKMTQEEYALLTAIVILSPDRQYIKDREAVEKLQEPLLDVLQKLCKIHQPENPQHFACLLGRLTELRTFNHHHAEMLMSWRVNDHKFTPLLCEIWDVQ

In the case of `CC1(C)CC(N=C=O)CC(C)(CN=C=O)C1` (stereo not drawn), the molecule was classed as inactive in assay [1], in assay [2], in assay [3], in assay [4], in assay [5] and in assay [6]. Moreover, the result in assay [7], in [8], in [9], in [10], in assay [11] and in assay [13] was inactive. For the same molecule, the result in assay [14], in assay [15], in assay [16], in [17] and in assay [18] was inactive. In assay [12], the AC50 (as a rule, the concentration at which the activity in the assay is half-maximal) was 55.6 µM (active).

For the molecule `Cc1cc(NC(=O)C(=O)O)cc(C)c1Oc1ccc(O)c2c1CCC2`, the outcome in assay [1], in [2], in assay [19], in assay [3], in assay [4] and in assay [5] was inactive. Besides, the molecule was classed as inactive in [6], in assay [8], in [9], in [10], in assay [11] and in assay [13]. The call in [14], in assay [15], in assay [16], in [17] and in assay [18] was inactive.

In the case of `CCc1c(C(=O)NN2CCCCC2)nn(-c2ccc(Cl)cc2Cl)c1-c1ccc(Br)cc1`, the outcome in assay [1], in [4], in [5], in assay [7], in assay [8] and in assay [10] was inactive. In addition, the result in [20], in [13], in [14], in [15], in [17] and in assay [18] was inactive. The AC50 was 2.4 µM (active) in [2]; 3.67 µM (active) in assay [3]; 0.387 µM (active) in [6]; 4.76 µM (active) in [9]; 1.75 µM (active) in [11]; 0.719 µM (active) in assay [16].

On to `COc1cc(S(=O)(=O)O)c(C)cc1N=Nc1c(O)ccc2cc(S(=O)(=O)O)ccc12`, for which the result in assay [1], in assay [2], in assay [19], in assay [3], in assay [4] and in [5] was inactive. Moreover, the call in assay [7], in [8], in assay [9], in assay [10], in assay [11] and in assay [12] was inactive. Moreover, the result in assay [20], in assay [13], in [14], in assay [15], in assay [16] and in assay [17] was inactive. Besides, the outcome in assay [18] was inactive. Further, in assay [6], the half-maximal activity concentration (AC50) was 5.78 µM (active).
